# Laboratory results published in PubChem BioAssay AID2283179 (EPA ToxCast).
# Records with an inconclusive call do not appear. Calls of active or inactive are those of the source. How the source made its calls: active means hit-call score of the fitted dose curve at least 0.9, where 1 is the maximum; inconclusive means response in the unintended direction; inactive means score below 0.9.
# Target: human Microtubule Affinity Regulating Kinase 1 (MARK1), MARK1 (gene 4139) (UniProt Q9P0L2)
# Experiment: NVS_ENZ_hMARK1: NovaScreen (NVS) Enzymatic Assay for human Microtubule Affinity Regulating Kinase 1 (MARK1)
# Procedure: NVS_ENZ_hMARK1 is a biochemical, single-readout assay that uses extracted gene-proteins in a cell-free assay. Measurements were taken 1 hour after chemical dosing in a 384-well plate.NVS_ENZ_hMARK1 is one of one assay component(s) measured or calculated from the NVS_ENZ_hMARK1 assay. It is designed to make measurements of enzyme activity, a form of enzyme reporter, as detected with fluorescence intensity signals by Fluorescence and electrophoretic mobility shift technology.Data from the assay component NVS_ENZ_hMARK1 was analyzed into 1 assay endpoint. This assay endpoint, NVS_ENZ_hMARK1, was analyzed in the positive analysis fitting direction relative to DMSO as the negative control and baseline of activity. Using a type of enzyme reporter, loss-of-signal activity can be used to understand changes in the enzymatic activity as they relate to the gene MARK1. Furthermore, this assay endpoint can be referred to as a primary readout, because this assay has produced multiple assay endpoints where this one serves a enzymatic activity function. To generalize the intended target to other relatable targets, this assay endpoint is annotated to the kinase intended target family, where the subfamily is serine/threonine kinase.
# Binding assays used specific radioligands (tritiated, iodinated) with non-radioactive competitive displacement ligands in agonist or antagonist protocols (as indicated) and various reference compounds and inhibitors to titrate specific binding to receptors and transporters. Most enzyme assays (CYPs, kinases, phosphatases, proteases, HDACs) used recombinant protein and specific substrates (fluorescence mostly, some colorimetric and radioactive) and inhibitors, followed by a biochemical separation of substrate and product. All assays for the biochemical HTS were initially run in duplicate at a single concentration (10 uM for CYP450 assays and 25 uM for all others). Assay-chemical combinations meeting a pre-defined threshold (e.g., 30% inhibition and other criteria defined below) were then run in singleton concentration-response format with maximum concentration of 20 uM for CYPs and 50 uM for all others. Each assay was run with positive and negative controls, and concurrent controls on every plate. The follow-up (secondary) screen tested active chemical-pairs in concentration series, as well as a few additional assays not tested in the primary screen, some selected negative inactives, and several cases re-run in the concentration series for confirmatory purposes.
# Chain of human Microtubule Affinity Regulating Kinase 1 (MARK1), MARK1 (gene 4139) (Q9P0L2 whole entry, looked up): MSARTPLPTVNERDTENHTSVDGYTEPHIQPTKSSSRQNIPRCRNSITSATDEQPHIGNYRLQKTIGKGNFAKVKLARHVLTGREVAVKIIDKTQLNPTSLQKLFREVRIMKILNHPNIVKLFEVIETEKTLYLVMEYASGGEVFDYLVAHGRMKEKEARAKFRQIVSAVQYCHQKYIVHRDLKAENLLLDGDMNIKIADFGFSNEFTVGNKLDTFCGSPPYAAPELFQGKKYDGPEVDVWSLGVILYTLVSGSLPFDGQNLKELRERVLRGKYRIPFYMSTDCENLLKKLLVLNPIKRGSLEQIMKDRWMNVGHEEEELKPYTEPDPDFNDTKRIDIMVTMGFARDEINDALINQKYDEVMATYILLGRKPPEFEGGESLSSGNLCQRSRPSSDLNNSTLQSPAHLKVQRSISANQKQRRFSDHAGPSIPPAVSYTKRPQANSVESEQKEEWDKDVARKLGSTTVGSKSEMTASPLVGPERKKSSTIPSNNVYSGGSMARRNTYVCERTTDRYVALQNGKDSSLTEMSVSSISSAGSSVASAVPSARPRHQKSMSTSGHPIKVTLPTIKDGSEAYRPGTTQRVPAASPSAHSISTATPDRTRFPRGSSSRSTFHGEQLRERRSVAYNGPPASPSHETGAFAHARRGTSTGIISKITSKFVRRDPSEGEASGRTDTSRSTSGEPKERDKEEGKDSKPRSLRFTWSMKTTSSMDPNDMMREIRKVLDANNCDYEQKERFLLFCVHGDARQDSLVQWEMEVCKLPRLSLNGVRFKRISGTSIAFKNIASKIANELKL
SMILES,AC50,outcome
O=S(=O)(O)C(F)(F)C(F)(F)C(F)(F)C(F)(F)C(F)(F)C(F)(F)C(F)(F)C(F)(F)F,36.8 µM (active),
CCOP(=O)(OCC)Oc1nc(Cl)c(Cl)cc1Cl,,inactive
CN(C)[C@@H]1C(=O)C(C(N)=O)=C(O)[C@@]2(O)C(=O)C3=C(O)c4c(O)cccc4[C@@](C)(O)[C@H]3[C@H](O)[C@@H]12,18 µM (active),
N#CSCSC#N,,inactive
COC(=O)c1ccccc1S(=O)(=O)NC(=O)N(C)c1nc(C)nc(OC)n1,,inactive
Nc1c(Cl)cc([N+](=O)[O-])cc1Cl,,inactive
O=C(O)C(F)(F)C(F)(F)C(F)(F)C(F)(F)C(F)(F)C(F)(F)C(F)(F)F,,inactive
CNC(=S)S,,inactive
COP(=S)(OC)Oc1nc(Cl)c(Cl)cc1Cl,,inactive
COc1nc(C)nc(NC(=O)NS(=O)(=O)c2ccccc2CCC(F)(F)F)n1,,inactive
CCNC(=O)NC(=O)C(C#N)=NOC,,inactive
CCOP(=S)(OCC)Oc1nc(Cl)n(C(C)C)n1,,inactive
